Test results published in PubChem BioAssay (NCATS).
Inconclusive results are not listed. The source made the active and inactive calls. The call rests on the fitted dose curve; in most records, active means well fitted curve in the direction sought with a large enough effect; inconclusive means small, poorly fitted or top-dose-only effect, or another doubt; inactive means no such curve, though single readings can be large; an effect the other way counts as inactive or inconclusive.

Experiments:
[1] = target: DNA dC->dU-editing enzyme APOBEC-3G (Homo sapiens) (UniProt Q9HC16); assay: qHTS for inhibitors of Vif-A3G interactions: Validation (AID 588379); conditions: Vif-A3G protein interaction assay; series mostly up to 46.1 µM; further: 0% is about no effect
Outline: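 HeLa cells stably expressing Vif and A3G-eYFP, 700 cells/well, incubated overnight at 37 deg C, then exposed to compound overnight at 37 deg C. Inhibition of Vif-mediated degradation read as increased yellow fluorescence (Ex 488/Em 500-530) by laser-scanning cytometry.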

[2] = system: AS120; assay: qHTS profiling for inhibitors of Plasmodium falciparum proliferation (AID 504749); further: nearly all actives have a fitted effect of over 60% in size; further: potency means the concentration at half of the fitted maximal effect; conditions: P. falciparum in erythrocytes, SYBR Green DNA, 72 h; series mostly up to 28.7 µM
Outline: (§1)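 Three-day growth assay of blood-stage parasites in erythrocytes (0.3% parasitemia, 2.5% hematocrit) at 37 C, 5% CO2, quantified by SYBR Green DNA staining after overnight detergent lysis.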

[3] = system: ATS189; assay: as above; conditions: P. falciparum in erythrocytes, SYBR Green DNA, 72 h; series mostly up to 12.8 µM
Outline: as §1

[4] = system: CP185; assay: as above; conditions: P. falciparum in erythrocytes, SYBR Green DNA, 72 h; series mostly up to 12.8 µM
Outline: as §1

[5] = system: CP192; assay: as above; conditions: P. falciparum in erythrocytes, SYBR Green DNA, 72 h; series mostly up to 28.7 µM
Outline: as §1

[6] = system: CP194; assay: as above; conditions: P. falciparum in erythrocytes, SYBR Green DNA, 72 h; series mostly up to 12.8 µM
Outline: as §1

[7] = system: CP203; assay: as above; conditions: P. falciparum in erythrocytes, SYBR Green DNA, 72 h; series mostly up to 12.8 µM
Outline: as §1

[8] = system: CP247; assay: as above; conditions: P. falciparum in erythrocytes, SYBR Green DNA, 72 h; series mostly up to 12.8 µM
Outline: as §1

[9] = system: CP291; assay: as above; conditions: P. falciparum in erythrocytes, SYBR Green DNA, 72 h; series mostly up to 12.8 µM
Outline: as §1

[10] = system: CP305; assay: as above; conditions: P. falciparum in erythrocytes, SYBR Green DNA, 72 h; series mostly up to 12.8 µM
Outline: as §1

[11] = system: DIV30; assay: as above; conditions: P. falciparum in erythrocytes, SYBR Green DNA, 72 h; series mostly up to 12.8 µM
Outline: as §1

[12] = system: P94_40; assay: as above; conditions: P. falciparum in erythrocytes, SYBR Green DNA, 72 h; series mostly up to 12.8 µM
Outline: as §1

[13] = system: TAB109; assay: as above; conditions: P. falciparum in erythrocytes, SYBR Green DNA, 72 h; series mostly up to 12.8 µM
Outline: as §1

[14] = system: TAB113; assay: as above; conditions: P. falciparum in erythrocytes, SYBR Green DNA, 72 h; series mostly up to 12.8 µM
Outline: as §1

[15] = target: Cytochrome P450 1A2 (Homo sapiens) (UniProt P05177); assay: qHTS for inhibitors of CYPIA2 against the NCATS DSHEA and TCM libraries (AID 1919976); conditions: recombinant CYP1A2 enzyme activity, luminescence; series mostly up to 37 µM; further: potency means the concentration at half of the fitted maximal effect
Outline: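 In this quantitative HTS, inhibition of recombinant human CYP1A2 was measured as loss of luciferin-derived luminescence. Turnover ran 30-45 min at RT after NADPH regeneration solution was added.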

[16] = qHTS Counterscreen for compound interference against the NCATS DSHEA and TCM libraries (AID 1919978); conditions: firefly luciferase detection reagent interference, luminescence; further: % of control where 0% means no effect
Outline: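 Read-out is luminescence after 30 min at RT with luciferin detection reagent. Before that, compounds (19.5 nM to 39.8 uM final) sat 15 min at RT with 1 uM D-luciferin or 100 mM potassium phosphate buffer. PTC124 served as intraplate control.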

[17] = Dual reporter qHTS for agonist of Pregnane X Receptor (hPXR) against the NCATS DSHEA and TCM libraries: Fluorescence readout (AID 1920058); conditions: PXR dual reporter cells; series mostly up to 40 µM; further: 0% is about no effect
Outline: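 Measures viability of the PXR reporter HepG2 line by protease-substrate fluorescence (405/540 nm), taken 1 h after CellTiter-Fluor addition. Substances are tested as concentration series over a ~24 h exposure, with rifampicin as agonist control.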

[18] = target: Nuclear receptor subfamily 1 group I member 2 (Homo sapiens) (UniProt O75469); assay: Dual reporter qHTS for agonist of Pregnane X Receptor (hPXR) against the NCATS DSHEA and TCM libraries: Luminescence readout (AID 1920059); conditions: hPXR dual reporter cells, luciferase luminescence agonist; series mostly up to 40 µM; further: 0% is about no effect
Outline: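 Luminescent PXR reporter read (ONE-Glo) after a CellTiter-Fluor viability read, following 24 h, 37C treatment of HepG2 cells stably carrying hPXR-Luc.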

[19] = target: Nuclear receptor subfamily 1 group I member 2 (Homo sapiens) (UniProt O75469); assay: Dual reporter qHTS for antagonist of Pregnane X Receptor (hPXR) against the NCATS DSHEA and TCM libraries: Luminescence Readout (AID 1920060); conditions: hPXR dual reporter cells, luciferase luminescence, antagonist mode; series mostly up to 40 µM;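 further: HepG2 cells carrying hPXR luciferase reporter stimulated with rifampicin at 2 µM; 0% is about no effect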
Outline: (§2)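 hPXR-Luc HepG2 cells exposed 24 h at 37 C to compounds with 2 uM rifampicin in antagonist mode; luciferase luminescence measured by ONE-Glo, with CellTiter-Fluor viability read beforehand.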

[20] = Dual reporter qHTS for antagonist of Pregnane X Receptor (hPXR) against the NCATS DSHEA and TCM libraries: Fluorescence Readout (AID 1920061); conditions: PXR dual reporter cells, antagonist mode; series mostly up to 40 µM; further: 0% is about no effect
Outline: as §2

Cytochrome P450 1A2 (Homo sapiens), sequence (P05177 whole entry, looked up): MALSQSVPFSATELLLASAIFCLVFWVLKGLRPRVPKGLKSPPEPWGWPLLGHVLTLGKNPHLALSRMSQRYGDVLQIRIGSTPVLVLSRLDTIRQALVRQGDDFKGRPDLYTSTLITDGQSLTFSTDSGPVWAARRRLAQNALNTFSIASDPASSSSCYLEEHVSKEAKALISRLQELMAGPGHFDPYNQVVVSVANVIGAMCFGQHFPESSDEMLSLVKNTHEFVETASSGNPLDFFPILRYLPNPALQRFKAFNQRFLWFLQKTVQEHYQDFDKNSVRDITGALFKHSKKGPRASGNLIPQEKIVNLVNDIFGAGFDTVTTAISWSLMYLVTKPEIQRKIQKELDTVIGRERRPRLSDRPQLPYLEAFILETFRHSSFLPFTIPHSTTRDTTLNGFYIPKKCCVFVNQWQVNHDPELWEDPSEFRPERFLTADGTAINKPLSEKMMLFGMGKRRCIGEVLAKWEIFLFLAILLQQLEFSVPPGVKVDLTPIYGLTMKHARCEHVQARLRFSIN
Nuclear receptor subfamily 1 group I member 2 (Homo sapiens), sequence (O75469 whole entry, looked up): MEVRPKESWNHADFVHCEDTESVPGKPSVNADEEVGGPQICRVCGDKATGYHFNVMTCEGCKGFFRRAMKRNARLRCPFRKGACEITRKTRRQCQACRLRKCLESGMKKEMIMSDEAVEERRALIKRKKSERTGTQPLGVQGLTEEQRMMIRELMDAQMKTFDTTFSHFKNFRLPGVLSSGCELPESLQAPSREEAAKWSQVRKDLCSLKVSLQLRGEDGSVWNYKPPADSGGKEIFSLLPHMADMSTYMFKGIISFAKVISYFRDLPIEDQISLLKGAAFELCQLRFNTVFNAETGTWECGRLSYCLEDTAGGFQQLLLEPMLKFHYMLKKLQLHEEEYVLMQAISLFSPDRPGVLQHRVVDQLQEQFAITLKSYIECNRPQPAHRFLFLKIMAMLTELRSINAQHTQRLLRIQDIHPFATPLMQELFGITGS
DNA dC->dU-editing enzyme APOBEC-3G (Homo sapiens), sequence (Q9HC16 whole entry, looked up): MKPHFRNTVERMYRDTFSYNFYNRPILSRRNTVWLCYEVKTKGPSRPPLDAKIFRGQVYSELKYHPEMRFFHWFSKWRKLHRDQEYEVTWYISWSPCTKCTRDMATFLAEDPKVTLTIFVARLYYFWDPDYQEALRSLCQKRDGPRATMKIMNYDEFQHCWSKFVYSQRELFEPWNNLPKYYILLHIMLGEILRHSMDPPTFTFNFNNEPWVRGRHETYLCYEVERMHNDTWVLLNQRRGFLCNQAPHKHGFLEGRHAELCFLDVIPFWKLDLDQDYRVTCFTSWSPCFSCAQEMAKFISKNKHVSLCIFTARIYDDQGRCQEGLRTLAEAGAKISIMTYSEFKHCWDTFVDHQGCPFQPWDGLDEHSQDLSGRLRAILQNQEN

COc1cc2c3cc1Oc1c(OC)c(OC)cc4c1[C@@H](Cc1ccc(O)c(c1)Oc1ccc(cc1)C[C@@H]3N(C)CC2)N(C)CC4
inactive: outcome [1]

Cc1cc(/C=C\c2ccc3cc(N(C)C)ccc3[n+]2C)c(C)n1-c1ccccc1
active: Potency [2] 3160 nM | Potency [3] 3160 nM | Potency [4] 1580 nM | Potency [5] 2030 nM | Potency [6] 2870 nM | Potency [7] 2280 nM | Potency [8] 3550 nM | Potency [9] 3610 nM | Potency [10] 2560 nM | Potency [11] 2560 nM | Potency [12] 1000 nM | Potency [13] 1410 nM | Potency [14] 1780 nM

O=C1C=CC2=C3c4cc(O)c(O)cc4CC3(O)COC2=C1O (stereo unspecified)
inactive: outcome [1]

CN(C)CC/C=C1\c2ccccc2CSc2ccccc21
inactive: Potency [5]

NC(Cc1c[nH]c2ccccc12)C(=O)O (stereo unspecified)
inactive: max response [16] 1.56% | outcome [17] | outcome [18] | outcome [19] | outcome [20]
active: Potency [15] 3550 nM

COc1ccc2ccc(=O)oc2c1
active: Potency [15] 14100 nM
inactive: max response [16] 3.31% | outcome [17] | outcome [18] | outcome [19] | outcome [20]

O=c1ccc2ccc(O)cc2o1
inactive: Potency [15] | max response [16] 2.6% | outcome [17] | outcome [18] | outcome [19] | outcome [20]

CC(C)N1CCN(c2ccc(OC[C@@H]3CO[C@@](Cn4cncn4)(c4ccc(Cl)cc4Cl)O3)cc2)CC1
inactive: Potency [2] | Potency [3] | Potency [4] | Potency [6] | Potency [7] | Potency [8] | Potency [9] | Potency [10] | Potency [11] | Potency [12] | Potency [13] | Potency [14]
